Values joined by “and” are separate entries in the source; they are usually repeats but may differ in a detail not shown here. Equal values may be shown once. The campaign covered roughly 5,500 compounds. About 2,000 (36%) were called active. Not shown: some 18% with an inconclusive outcome. No stated cut-off is given here; in the data, active means normalized growth mostly below about 0.91 (no sharp cut-off); inconclusive means no clear call, values can overlap the other calls; inactive means mostly above about 0.92. This is one part of the list.
Experiment: chemical genetic growth profiling, strain panel (AID 1159580);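 further: tested at 20 µM; growth read once vehicle control cultures reached saturation at 30 °C; 1 = growth at the plate median or of vehicle wells; lower values mean less growth of the strain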
Conditions: S. cerevisiae deletion strains, growth OD

Measured: normalized growth

C/C=C/c1ccc2c(c1)OCO2
inactive: locus YAL013W, strain DEP1, hits give low values 1.01 | locus YAL021C, strain ccr4, hits give low values 1.02 | locus YAL026C, strain drs2, hits give low values 1.02 | locus YAL030W, strain snc1, hits give low values 1.02 | locus YBL061C, strain skt5, hits give low values 1.02 | locus YBR009C, strain hhf1, hits give low values 1.02 | locus YBR021W, strain FUR4, hits give low values 1.02 | locus YBR023C, strain chs3, hits give low values 1.02 | locus YBR171W, strain sec66, hits give low values 1.03 | locus YBR229C, strain ROT2, hits give low values 1.01 | locus YBR231C, strain swc5, hits give low values 1.02 | locus YBR279W, strain paf1, hits give low values 1.02 | locus YCL011C, strain gbp2, hits give low values 1.01 | locus YCL016C, strain dcc1, hits give low values 1.02 | locus YCL029C, strain bik1, hits give low values 1.01 | locus YCL061C, strain MRC1, hits give low values 1 | locus YCL069W, strain vba3, hits give low values 1.02 | locus YCR088W, strain abp1, hits give low values 1.02 | locus YDL005C, strain med2, hits give low values 1.02 | locus YDL035C, strain GPR1, hits give low values 1.02 | locus YDL040C, strain nat1, hits give low values 1.02 | locus YDL074C, strain BRE1, hits give low values 1.07 | locus YDL101C, strain DUN1, hits give low values 1.02 | locus YDL134C, strain PPH21, hits give low values 1 | locus YDL185W, strain tfp1, hits give low values 0.998 | locus YDL192W, strain arf1, hits give low values 1.01 | locus YDR001C, strain nth1, hits give low values 1 | locus YDR069C, strain doa4, hits give low values 1.04 | locus YDR101C, strain arx1, hits give low values 1.04 | locus YDR137W, strain rgp1, hits give low values 0.994 | locus YDR150W, strain NUM1, hits give low values 1.01 | locus YDR159W, strain sac3, hits give low values 1.02 | locus YDR162C, strain NBP2, hits give low values 1 | locus YDR195W, strain ref2 0.988 | locus YDR297W, strain sur2, hits give low values 1.02 | locus YDR318W, strain mcm21, hits give low values 0.991 | locus YDR334W, strain swr1, hits give low values 1.02 | locus YDR335W, strain msn5, hits give low values 1.02 | locus YDR388W, hits give low values 1.01 | locus YDR392W, strain spt3, hits give low values 0.912 | locus YDR502C, strain sam2, hits give low values 1.01 | locus YEL003W, strain gim4, hits give low values 1.02 | locus YEL037C, strain rad23, hits give low values 1.01 | locus YEL061C, strain CIN8 (second series), hits give low values 1.01 | locus YEL061C, strain CIN8, hits give low values 1.01 | locus YER015W, strain faa2, hits give low values 1.01 | locus YER016W, strain bim1, hits give low values 1.02 | locus YER110C, hits give low values 1.01 | locus YER111C, strain swi4, hits give low values 1.01 | locus YER155C, strain BEM2 (second series), hits give low values 0.997 | locus YER155C, strain BEM2, hits give low values 1.01 | locus YER167W, strain BCK2, hits give low values 1.01 | locus YFR010W, strain ubp6, hits give low values 1.02 | locus YGL078C, strain dbp3, hits give low values 1.02 | locus YGL086W, strain mad1, hits give low values 1.05 | locus YGL167C, strain pmr1, hits give low values 1.02 | locus YGL173C, strain kem1, hits give low values 1.02 | locus YGL227W, strain vid30, hits give low values 1.02 | locus YGL240W, strain doc1, hits give low values 1.01 | locus YGL248W, strain PDE1, hits give low values 1.02 | locus YGL253W, strain hxk2, hits give low values 1.02 | locus YGR078C, strain PAC10, hits give low values 1.01 | locus YGR135W, strain pre9, hits give low values 1.01 | locus YGR252W, strain gcn5, hits give low values 0.972 | locus YHR013C, strain ard1, hits give low values 1.09 | locus YHR027C, strain rpn1, hits give low values 1.02 | locus YHR030C, strain SLT2, hits give low values 1.01 and 0.978 | locus YHR079C, strain IRE1 (second series), hits give low values 1 | locus YHR079C, strain IRE1, hits give low values 0.98 | locus YHR094C, strain hxt1, hits give low values 0.994 | locus YHR129C, strain ARP1, hits give low values 1.01 | locus YHR142W, strain chs7, hits give low values 1.03 | locus YHR200W, strain rpn10, hits give low values 1.01 | locus YIL066C, strain RNR3, hits give low values 1.02 | locus YIL073C, strain SPO22, hits give low values 1.06 | locus YIL125W, strain kgd1, hits give low values 1.01 | locus YIR030C, strain dcg1, hits give low values 0.998 | locus YJL092W, strain hpr5, hits give low values 1.01 | locus YJL095W, strain BCK1 (second series), hits give low values 1.02 | locus YJL095W, strain BCK1, hits give low values 1.02 and 0.98 | locus YJL115W, strain asf1, hits give low values 1.03 | locus YJL129C, strain trk1, hits give low values 1.03 | locus YJL134W, strain LCB3, hits give low values 1.01 | locus YJL154C, strain vps35, hits give low values 1 | locus YJL164C, strain tpk1, hits give low values 1.01 | locus YJL166W, strain qcr8, hits give low values 1.01 | locus YJL168C, strain set2, hits give low values 1.01 | locus YJL187C, strain SWE1 (second series), hits give low values 1.03 | locus YJL187C, strain SWE1, hits give low values 1.01 | locus YJR043C, strain POL32, hits give low values 1.02 | locus YJR066W, strain TOR1, hits give low values 0.948

Source: PubChem BioAssay AID1159580 (chemical genetic matrix, 2015)
